# Measurements reported in PubChem BioAssay (NCATS).
# Several values for one entry are separate records, joined by “and”; a condition that tells them apart may be missing. Equal values may be shown once. Records with an inconclusive call do not appear. Unmarked numbers belong to inactive results. Activity calls are given as the source filed them. The call rests on the fitted dose curve; in most records, active means well fitted inhibition curve with a large enough effect in the repeat runs; inconclusive means weak or mixed curves; inactive means flat fitted curve, though single readings scatter.
# Target: Cytochrome P450 2D6 (Homo sapiens) (UniProt P10635)
# Assay: Cytochrome P450 family 2 subfamily D member 6 (CYP2D6) small molecule antagonists: luciferase biochemical (cell-free) qHTS assay (AID 1645840); further: nearly all actives have a fitted effect of over 55% in size
# Settings: P450-Glo CYP2D6 enzyme, luciferin luminescence, 1 h; series mostly up to 57.4 µM; activity change, negative = inhibition: at the top concentration
# Procedure, shortened: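 P450-Glo CYP2D6 system: proluciferin substrate converted by enzyme to luciferin, read by luminescence proportional to activity. Enzyme-substrate mix with compound 10 min at room temperature, then NADPH regeneration 1 h before detection reagent.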
# On the % scale 0 is the no-effect control and ±100 the full control effect; potency means the concentration at half of the fitted maximal effect.
# Cytochrome P450 2D6 (Homo sapiens), sequence (P10635 whole entry, looked up): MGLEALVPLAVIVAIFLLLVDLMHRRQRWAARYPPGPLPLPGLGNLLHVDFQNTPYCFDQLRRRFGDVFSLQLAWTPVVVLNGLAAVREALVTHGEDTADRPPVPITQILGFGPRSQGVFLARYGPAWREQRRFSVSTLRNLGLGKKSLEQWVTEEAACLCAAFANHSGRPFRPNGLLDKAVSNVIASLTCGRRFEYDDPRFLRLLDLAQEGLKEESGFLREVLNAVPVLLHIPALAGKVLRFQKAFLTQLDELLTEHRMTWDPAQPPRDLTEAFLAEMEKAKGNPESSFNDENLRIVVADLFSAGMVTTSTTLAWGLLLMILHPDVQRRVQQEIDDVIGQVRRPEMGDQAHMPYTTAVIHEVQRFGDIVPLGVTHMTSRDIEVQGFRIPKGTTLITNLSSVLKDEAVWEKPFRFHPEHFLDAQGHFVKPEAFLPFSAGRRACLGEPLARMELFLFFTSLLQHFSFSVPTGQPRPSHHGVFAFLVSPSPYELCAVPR
Compound,"activity change, negative = inhibition [%]",Potency
CCCCOC(=O)CC(CC(=O)OCCCC)(OC(C)=O)C(=O)OCCCC,-23,–
O=C(c1ccc(F)cc1)C1CCN(CCn2c(=S)[nH]c3ccccc3c2=O)CC1,–,0.776 µM (active)
O=C(O)C1(C(=O)O)CCC1.[NH2-].[NH2-].[Pt+2],–,19.5 µM (active)
O=S(=O)(O)c1ccc(O)cc1,0.22,–
CC1(C)OC[C@@H]2O[C@@]3(C(=O)O)OC(C)(C)O[C@H]3[C@@H]2O1,1.12,–
C[C@]12CCC(=O)C=C1C=C[C@@H]1[C@@H]2CC[C@@]2(C)[C@H]1CC[C@@]21CCC(=O)O1,-21.9,–
COc1cc(NS(=O)(=O)c2ccc(N)cc2)ncn1,7.29,–
Cc1nc(-c2ccc(Cl)cc2)oc1COC(C)(C)C(=O)O,2.23,–
Cc1cc(CC(=O)O)c(C)n1-c1ccc(Cl)cc1,-23.7,–
C/C=C/c1ccc(O)c(OC)c1,9.88,–
Cc1c(-c2ccccc2)oc2c(C(=O)OCCN3CCCCC3)cccc2c1=O,–,3.89 µM (active)
CCCCN1C[C@H](O)[C@@H](O)[C@H](O)[C@H]1CO,9.58,–
CCCCC(CC)CN1CN(CC(CC)CCCC)CC(C)(N)C1 (centres undefined),–,0.219 µM (active)
CC(C)n1c(/C=C/[C@@H](O)C[C@@H](O)CC(=O)O)c(-c2ccc(F)cc2)c2ccccc21,-9.48,–
CCN(CC)CCOC(=O)C(Cc1cccc2ccccc12)CC1CCCO1 (centres undefined),–,3.09 µM (active) and 3.38 µM (active)
CCOc1ccccc1C(N)=O,-4.78,–
CN1CCN(C2=Nc3ccccc3Sc3ccc(Cl)cc32)CC1,–,15.5 µM (active)
CC(=O)OC[C@H]1O[C@@H](n2ncc(=O)[nH]c2=O)[C@H](OC(C)=O)[C@@H]1OC(C)=O,–,7.76 µM (active)
NC1CCN(c2nc3c(cc2F)c(=O)c(C(=O)O)cn3-c2ccc(F)cc2F)C1 (centres undefined),3.91,–
C[N+]1(C)CCC(=C(c2ccccc2)c2ccccc2)CC1,–,13.8 µM (active)
CCCCNc1ccc(C(=O)OCCOCCOCCOCCOCCOCCOCCOCCOCCOC)cc1,-18.9,–
CC1CCc2c(N3CCC(O)CC3)c(F)cc3c(=O)c(C(=O)O)cn1c23 (centres undefined),2.13,–
N#CCC(=O)NN,0.973,–
O=C(CCN1CCN2CCCC2C1)N1c2ccccc2Sc2ccc(Cl)cc21 (centres undefined),–,6.74 µM (active)
COc1cc(O)c(C(=O)c2ccccc2)cc1S(=O)(=O)O,-0.838,–
CCCN(CCc1cccs1)[C@H]1CCc2c(O)cccc2C1,–,169 nM (active) and 195 nM (active)
O=C(Nc1ncc([N+](=O)[O-])s1)c1cccs1,–,13.8 µM (active)
CCCc1ncc(C[n+]2ccccc2C)c(N)n1,10.7,–
CCOC(=O)[C@@](C)(N)Cc1ccc(O)c(O)c1,–,7.76 µM (active)
